The text below walks through data of PubChem BioAssay.

SMILES strings stand for the structures.

This assay is described as follows: NFkB reporter suppression in cystic fibrosis bronchial cells – cell-based, uHTS hits, panel, cytotoxicity readout, dose response (AID 624344). The note with it: CF bronchial epithelial cells, PAF-induced NFkB reporter inhibition, with PAF, run 1; at 79 µM (top of the series) unless noted.
For the compound `Cc1nn(-c2cccc(Cl)c2)c2nc(C(F)(F)F)[nH]c(=O)c12`, the inhibition was 96%.
Consider `CCCN(CC)c1ncnc2[nH]ncc12`, for which the inhibition amounted to 106%.
With `COc1ccccc1[C@]1(C)ON(c2ccccc2C(F)(F)F)C1=O`, the inhibition was 105%.
The figure for `COc1ccc(COC(=O)C2=C(C)NC(=O)NC2c2ccc(OC)cc2)cc1` (stereo not given) is 76.8%.
To `CCOc1ccc(-n2cc(-c3ccccc3)c3c(N4CCOCC4)ncnc32)cc1` belongs 112%; to `CCOc1ccc(-n2c(C)c(C(C)=O)c3cc(OC(C)=O)ccc32)cc1`, 89%.
To `COc1ccc2c(c1)c(C(C)=O)c(C)n2-c1ccc(C(C)=O)cc1` belongs 89.8%.
As to `CN(Cc1ccccc1)c1ncnc(N)c1[N+](=O)[O-]`, the inhibition is 115%.
Regarding `CCc1nc(Cl)c(C#N)c2c1CCCC2`, the inhibition was found to be 112%.
As to `O=S1(=O)CCC(NC(=S)SCCOc2ccccc2)C1` (stereo not given), the inhibition is 99.3%.
On to `COc1ccc(C(=O)N[C@H](C(=O)Nc2nc3ccccc3[nH]2)C(C)C)cc1`, for which the inhibition came to 99.8%.
To `COc1cc(C2c3cc4c(cc3C3OC(=O)C2C3CO)OCO4)cc(OC)c1OC` (stereo not given) belongs 91.1%; to `COc1ccccc1/C=C/C(=O)c1c2c(c(C)[nH]c1=O)CCCC2`, 110%.
The figure for `Cc1ccc(C(=O)c2cc([N+](=O)[O-])ccc2N2CCCCC2)c(C)c1` is 79.4%; for `CC1=C(C(=O)OCc2ccc3c(c2)OCO3)C(c2ccc(O)c([N+](=O)[O-])c2)NC(=O)N1` (stereo not given) it is 94.5%; for `O=C(Nc1ccc(Br)c2ccccc12)c1ccc2ccccc2c1O` it is 112%.
On to `CNc1ccc2ncc(-c3cccc(C(=O)N(C)C)c3)n2n1`, for which the inhibition came to 111%.
On to `COc1cc(C(=O)Nc2nnc(-c3sccc3C)s2)cc(OC)c1OC`, for which the inhibition came to 47.9%.
To `COc1ccc(-c2cc(=O)oc3cc(O)ccc23)cc1` belongs 105%.
With `O=C(NCc1nc(-c2ccc(C(F)(F)F)cc2)no1)Nc1cc(Cl)cc(Cl)c1`, the inhibition is 97.9%.
To `c1cc(-c2nnc3sc(C4CCCCC4)nn23)ccn1` belongs 102%.
Consider `Cc1nc(N)c(C#N)c(-c2cccnc2)c1-c1ccccc1`, for which the inhibition came out at 93.9%.
With `O=C(/C=C/c1cccs1)Nc1cccc(NC(=O)/C=C/c2cccs2)n1`, the inhibition is 97.2%.
Turning to `COc1ccccc1Cn1c(=O)c2ccccc2n2c(Sc3ncnc4sccc34)nnc12`, the inhibition came out at 101%.
Regarding `CN1CCN(S(=O)(=O)c2ccc(Sc3nnnn3-c3ccccc3)c([N+](=O)[O-])c2)CC1`, the inhibition came out at 109%.
The figure for `CCOc1ccc(NCc2cc3c(C(C)(C)C)nn(-c4ccccc4)c3[nH]c2=O)cc1` is 101%; for `O=C1OC(Nc2nc(-c3ccc(F)cc3)cs2)c2ccccc21` (stereo not given) it is 102%.
With `COc1ccc(-c2cn[nH]c2-c2ccc(OCc3ccccc3F)cc2O)cc1OC`, the inhibition turned out to be 113%.
The figure for `Cc1[nH]nc2c1-c1nc3ccccc3nc1C(C)(C)C2` is 113%.
On to `CCOc1ccc(C(C(=O)NC2CCCC2)N(C(=O)c2snc(C(N)=O)c2N)c2cccc(O)c2)cc1` (stereo not given), for which the inhibition turned out to be 105%.
The figure for `COc1ccc(C(=O)Nc2cccc(NC(=O)c3ccc(OC)c(OC)c3)n2)cc1OC` is 106%; for `O=S1(=O)CC=C(CSC(=S)NC2CCS(=O)(=O)C2)C1` (stereo not given) it is 100%; for `Nc1nccc(-c2ccc(-n3cnc4ccccc43)cc2)n1` it is 101%.
To `COCc1cc(S(=O)c2ccc(Cl)cc2)nc(C)n1` (stereo not given) belongs 103%.
Regarding `O=C(CCC1COc2ccccc2O1)Nc1ccc(Cl)cn1` (stereo not given), the inhibition came out at 104%.
For `Cc1c(NC(=O)c2cc(-c3cccs3)nc3ccccc23)c(=O)n(-c2ccccc2)n1C`, the inhibition came out at 112%.
As for `CCOC(=O)Oc1c(OC)cc(C(=O)O[C@@H]2C[C@@H]3CN4CCc5c([nH]c6cc(OC)ccc56)[C@H]4C[C@@H]3[C@H](C(=O)OC)[C@H]2OC)cc1OC`, the inhibition was determined as 54.6%.
In the case of `CC(C)OC(=O)c1cccc(C(=O)Nc2cccc(NC(=O)c3cccc(C(=O)OC(C)C)n3)n2)n1`, the inhibition stood at 103% [at 9.88 µM].
`O=C(NCCc1ccc(F)cc1)c1coc(=O)c(Br)c1`: the inhibition was 82%.
Regarding `CC(=O)OCCN1c2ccccc2Sc2cnccc21`, the inhibition came to 105%.

Usually inhibition stands for the change of the read-out against control, counted positive when it falls.
